Inconclusive results are not listed. Active and inactive are the calls of the source. The call rests on the fitted dose curve; in most records, active means well fitted curve in the direction sought with a large enough effect; inconclusive means small, poorly fitted or top-dose-only effect, or another doubt; inactive means no such curve, though single readings can be large or run the other way.
These compounds were tested against Pyruvate kinase PKM (Homo sapiens) (UniProt P14618) (assay: Secondary LDH Assay for Activators of Human Pyruvate Kinase M1 Isoform: for Probe SAR). Conditions: purified hPK-M1, LDH-coupled NADH fluorescence kinetic; series mostly up to 58.2 µM; activity change, negative = inhibition: at the top concentration.
Outline: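 10 nM hPK-M1 coupled to 1 uM LDH, with 0.1 mM PEP, 4.0 mM ADP, 0.2 mM NADH, 50 mM Tris pH 8.0, 200 mM KCl, 15 mM MgCl2 (final). NADH fluorescence depletion followed kinetically 3-6 min; initial rates normalized to uninhibited controls.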
Further: % of control where 0% means no effect.

Pyruvate kinase PKM (Homo sapiens), sequence (P14618 whole entry, looked up, canonical isoform): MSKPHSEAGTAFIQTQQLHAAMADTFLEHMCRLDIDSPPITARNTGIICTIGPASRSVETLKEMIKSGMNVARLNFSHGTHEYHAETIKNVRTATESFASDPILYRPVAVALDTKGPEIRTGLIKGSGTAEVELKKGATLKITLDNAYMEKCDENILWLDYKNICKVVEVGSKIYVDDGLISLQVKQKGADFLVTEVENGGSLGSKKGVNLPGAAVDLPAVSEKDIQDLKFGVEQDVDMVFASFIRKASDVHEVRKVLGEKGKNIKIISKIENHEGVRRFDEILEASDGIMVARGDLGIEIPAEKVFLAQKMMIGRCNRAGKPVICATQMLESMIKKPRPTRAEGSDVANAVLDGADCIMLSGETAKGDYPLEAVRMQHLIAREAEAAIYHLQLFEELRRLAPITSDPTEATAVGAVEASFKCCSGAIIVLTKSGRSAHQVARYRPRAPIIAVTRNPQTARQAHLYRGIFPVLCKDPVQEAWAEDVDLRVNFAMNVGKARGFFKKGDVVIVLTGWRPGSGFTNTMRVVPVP

Structure (SMILES)	activity change, negative = inhibition
Cc1ccc(NS(=O)(=O)c2cc3c(cc2Cl)NC(=O)C3)cc1C	-4.8% (inactive)
Cc1ccc(NS(=O)(=O)c2ccc3c(c2)NC(=O)CO3)cc1C	15.7% (inactive)
CN(C)c1cccc(S(=O)(=O)N2CCN(S(=O)(=O)c3ccc4c(c3)OCCO4)CC2)c1	-4.42% (inactive)
Cc1ccc2nc(-c3ccc(C)o3)c(Nc3ccc(Cl)cc3)n2c1	-22% (inactive)
CC(=O)Nc1ccc(S(=O)(=O)Nc2ccc(C)c(C)c2)cc1	3.42% (inactive)
COc1ccccc1NS(=O)(=O)c1ccc2c(c1)CCC(=O)N2	3.42% (inactive)
Cc1ccc(NS(=O)(=O)c2ccc3c(ccn3C)c2)cc1C	7.17% (inactive)
O=C1c2ccccc2C(=O)N1c1cnc2ccccc2c1	-5.54% (inactive)
O=C1CCc2cc(S(=O)(=O)Nc3cccc(Cl)c3)ccc2N1	-3.53% (inactive)
Cc1cc(N2C(=O)c3ccccc3C2=O)n[nH]1	-2.21% (inactive)
Cc1c(Cl)cccc1NS(=O)(=O)c1cc2c(cc1F)NC(=O)CC2	4.48% (inactive)
O=C1c2ccccc2C(=O)N1c1cccc2cnccc12	-2.27% (inactive)
Cc1ccc(N(C)S(=O)(=O)c2ccc3c(c2)CCC(=O)N3)cc1C	0.592% (inactive)
CNc1cc2c(cc1S(=O)(=O)Nc1ccc(C)c(C)c1)CCC(=O)N2	4.43% (inactive)
O=C1c2ccccc2C(=O)N1c1ccc(Cl)cc1	-5.95% (inactive)
Cc1ccn2c(NC3CCCCC3)c(-c3ccc(C)o3)nc2c1	-4.41% (inactive)
O=C1CCc2cc(S(=O)(=O)Nc3ccc(Cl)cc3)ccc2N1	-4.92% (inactive)
O=C1c2ccccc2C(=O)N1c1cccc(=O)[nH]1	6.57% (inactive)
COc1ccccc1OC1=NS(=O)(=O)c2ccccc21	1.77% (inactive)
O=C1c2ccccc2C(=O)N1c1ccncc1	10.2% (inactive)
O=C1CCc2cc(S(=O)(=O)Nc3cccc(-c4ccccc4)c3)ccc2N1	5.22% (inactive)
O=C1CCc2cc(S(=O)(=O)NCc3ccccc3)ccc2N1	3.91% (inactive)
Cc1ccc(NS(=O)(=O)c2ccc3c(c2)oc(=O)n3C)cc1C	9.95% (inactive)
COc1cccc(N2C(=O)c3ccccc3C2=O)c1	6.23% (inactive)
Cc1ccc(NS(=O)(=O)c2cc3c(cc2Cl)CCC(=O)N3)cc1C	3.19% (inactive)
Cc1ccc(NS(=O)(=O)c2cccc(F)c2)cc1C	4.61% (inactive)
Cc1ccc2nc(-c3ccc(C)o3)c(Nc3ccc4c(c3)OCO4)n2c1	2.02% (inactive)
O=C1c2ccccc2C(=O)N1c1ccc2ccccc2n1	-5.97% (inactive)
Cc1ccc(NS(=O)(=O)c2cc3c(cc2F)NC(=O)CC3)cc1Cl	4.31% (inactive)
Cc1ccc(Nc2c(-c3ccc(C)o3)nc3ccccn23)cc1	-25.5% (inactive)

Source: PubChem BioAssay AID2620 (National Center for Advancing Translational Sciences (NCATS), 2010)
